Compounds with a hit are over-represented: about 1.9% of the library has one in this group of screens.
Abeta yeast res: qHTS for compounds that reverse cellular toxicity of Amyloid beta (A-beta) peptide in yeast: Primary Screen; yeast expressing A-beta42, growth rescue, OD600, 48 h; response scale: 0% DMSO, 100% iron-clioquinol control; Potency, µM (titrated, usually from 46.1 µM), usual class: activators; 410,000 compounds, 0.063% hits; also: potency is read from the fitted curve at half-maximal effect; nearly all actives have a fitted effect of over 55% in size
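Yeast A-beta toxicity model in growth medium with pinned compounds, 48 h at 30 C; growth read as absorbance at 600 nm. Normalized to FeCl3/clioquinol equimolar mix (positive) and DMSO (negative).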
TDP43 rescue: qHTS of TDP-43 Inhibitors. TDP-43 expressing yeast growth rescue, BacTiter-Glo, 24 h. Potency, µM (top dose mostly 46.1 µM), for the others: at the highest dose growth rescue (activation), most hits filed as activators. 410,000 compounds, 1.8% hits. AID 652104, 2013; also: potency is read from the fitted curve at half-maximal effect; % of control where 0% means no effect; nearly all actives have a fitted effect of over 50% in size
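Growth rescue of TDP-43-toxic yeast measured as ATP luminescence (BacTiter-Glo). Cells grown to mid-log in raffinose, induced in galactose at OD600=0.02, exposed to compound 24 hr at 30 deg C.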
LDHA inh: qHTS assay for inhibitors of human lactate dehydrogenase. L-lactate dehydrogenase A chain (Homo sapiens), P00338. activity change, % (values are at about 110 or 230 µM). AID 1347041, 2019. 480,000 compounds, 0.15% hits. purified LDHA, NADH/diaphorase-resazurin fluorescence; hits give low values; in the data active = activity change below about -30%; inconclusive = mostly about -25% to -30%;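 also: plate controls were DMSO wells for no effect and wells without enzyme for full effect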
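Remaining NADH was detected by diaphorase (0.133 mg/mL) converting 37 µM resazurin to fluorescent resorufin, read at 0 and 20 minutes. The preceding 5-minute room-temperature reaction used 2 nM LDHA, 0.2 mM sodium pyruvate and 0.06 mM NADH at pH 7.4.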
FUS suppressor: qHTS for Suppressors of FUS Proteinopathy: Primary screen using FUS-linked yeast assay; S. cerevisiae FUS-expressing, growth rescue, OD600, 24 h; AID 1347120, 2019; 390,000 compounds, 0.24% hits; Potency, µM (series often up to 76.6 µM), actives largely listed as activators;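 also: potency is read from the fitted curve at half-maximal effect; plate controls were DMSO vehicle for no effect and reference control for full effect; nearly all actives have a fitted effect of over 55% in size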
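Absorbance at 600 nm, taken 24hr after compound addition, measured rescue of FUS-yeast growth at 30C. Induction used 2% galactose with seeding at OD 0.005. Controls: CP55940 from 92uM final, DMSO only.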
aSyn rescue: qHTS of alpha-syn Inhibitors. Yeast expressing alpha-synuclein, growth rescue, BacTiter-Glo, 24 h. Potency, µM (titrated, usually from 46.1 µM), inactives show top-dose growth rescue (activation), usual class: activators. 370,000 compounds, 0.14% hits; also: potency is read from the fitted curve at half-maximal effect; % of control where 0% means no effect; nearly all actives have a fitted effect of over 65% in size
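Rescue of yeast growth: cells expressing toxic alpha-synuclein, induced in galactose at OD600 0.02, incubated with compound 24 h at 30 C. ATP luminescence quantified growth; inhibitors of toxicity appear as activators.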
PTHR1 ag: qHTS for PTHR1 Agonists: Primary Screen. 410,000 compounds, 0.075% hits. HEK293 GP2 PTHR1 cells, GloSensor cAMP luminescence, 1 h. Potency, µM (doses to about 115 µM), for the others: top-dose activation, usual class: activators. Parathyroid hormone/parathyroid hormone-related peptide receptor (Homo sapiens), Q03431; also: potency is read from the fitted curve at half-maximal effect; nearly all actives have a fitted effect of over 55% in size
Target sequence (Q03431 whole entry, looked up): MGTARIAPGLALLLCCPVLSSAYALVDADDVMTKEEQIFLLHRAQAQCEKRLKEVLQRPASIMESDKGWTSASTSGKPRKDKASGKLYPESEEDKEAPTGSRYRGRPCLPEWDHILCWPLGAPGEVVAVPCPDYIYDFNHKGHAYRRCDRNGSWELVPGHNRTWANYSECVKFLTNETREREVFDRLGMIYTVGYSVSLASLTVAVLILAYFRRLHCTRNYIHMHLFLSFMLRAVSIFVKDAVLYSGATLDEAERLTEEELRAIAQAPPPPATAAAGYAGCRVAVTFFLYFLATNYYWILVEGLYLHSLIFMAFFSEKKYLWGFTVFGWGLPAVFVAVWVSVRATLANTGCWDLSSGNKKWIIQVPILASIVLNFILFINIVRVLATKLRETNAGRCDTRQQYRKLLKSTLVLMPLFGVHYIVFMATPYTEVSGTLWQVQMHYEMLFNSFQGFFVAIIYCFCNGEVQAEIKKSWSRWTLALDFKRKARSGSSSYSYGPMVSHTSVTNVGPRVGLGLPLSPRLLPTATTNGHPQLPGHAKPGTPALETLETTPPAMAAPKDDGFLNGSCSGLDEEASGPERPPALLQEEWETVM
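HEK-293-derived GP2 cells expressing PTHR1 and a GloSensor cAMP reporter, 3,000/well, plated overnight, given luciferin plus IBMX (each 0.5 mM as added) for 1 h at 37 °C, then compound for 1 h at 37 °C. Luminescence was read after 15 min at room temperature.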
An asterisk follows results filed as active; i = inactive; ? = inconclusive; / = not tested or not shown; ! = not confirmed by another sample; [ ] = remark or other dose. Unless noted, calls follow the shape of the dose curve; as a rule, active = well fitted curve in the direction sought with a large enough effect; inconclusive = small, poorly fitted or top-dose-only effect, or another doubt; inactive = no such curve, though single readings can be large; an effect the other way counts as inactive or inconclusive.

SMILES	Abeta yeast res	TDP43 rescue	LDHA inh	FUS suppressor	aSyn rescue	PTHR1 ag
CCCCn1c(N)c(N(CC)C(=O)Cn2c(CC)nc3ccccc32)c(=O)[nH]c1=O	/	/	6	/	/	/
Cc1cccn2c(=O)c(/C=N/O)c(NCc3ccccc3)nc12	i	12%	-4	i	3%	1%
O=c1cc(C(O)C[N+](=O)[O-])occ1OCc1ccccc1 (stereo not given)	i	-8%	-1	32µM*	-7%	-86%
CC(CCc1ccccc1)NC(=O)c1cc2sccc2n1C (stereo not given)	i	8%	-1	i	9%	-19%
COc1cccc(C(=O)NCCSCc2c(F)cccc2Cl)c1	i	11µM*	-3	i	13%	i
CCNC(=S)N/N=C(\C)c1ccc(Cl)s1	i	?	-4	/	0%	-20%
C/C(Cl)=C\Cn1c(O)c(N=NC(N)=S)c2ccccc21	i	18µM*	-1	i	14%	-7%
COc1cc(OC)cc(C(=O)NNc2nc3cc4c(cc3s2)OCO4)c1	i	10µM*	2	i	7%	-19%
CCc1ccc(N2CCn3c2nc2c3c(=O)n(CCCc3ccccc3)c(=O)n2C)cc1	i	11%	-24	i	/	-12%
Cc1scc(C(=O)N2CCN(c3ccc(Cl)cc3)CC2)c1C	i	14µM*	-5	i	7%	-22%
NS(=O)(=O)c1cccc(C(=O)NC2CCSc3ccccc32)c1 (stereo not given)	i	-12%	-2	i	0%	-2%
CCCCCCCCCCCCCCCC[n+]1cccc(C(=O)N(CC)CC)c1	i	-18%	13	28µM*!	-10%	?
O=C(N/N=C/c1cc([N+](=O)[O-])cc(Br)c1O)C12CC3CCC(CC(C3)C1)C2	i	4.5µM*	-4	i	0%	-6%
CC(=O)c1cccc(NC(=O)Nc2cccc(Br)c2)c1	/	/	14	/	/	/
CC(=O)c1cccc(NC(=O)c2c(C)nn(-c3ccccc3)c2Cl)c1	i	17%	-5	/	-15%	-6%
COc1ccc(N(Cc2nc(-c3ccccc3)no2)S(=O)(=O)c2ccc3c(c2)OCCO3)cc1	/	/	12	/	/	/
Cc1ccc2nc(-c3ccc(C#N)cc3)c(Cc3cccc(Cl)c3)n2c1	i	35µM*	-4	i	?	-10%
CCSc1ccc2cc(C(=O)O)[nH]c2c1	/	/	-1	/	/	/
CCC(C)c1ccc(C(C)NC(=S)NCc2ccc(F)cc2)cc1 (stereo not given)	3.5µM*	2%	-3	i	-11%	0%
CCOC(=O)c1ccccc1OC(=O)CS(=O)c1ccccc1[N+](=O)[O-] (stereo not given)	i	-16%[9.22 µM]	6	i	3%	i
COc1ccc(NC(=O)Nc2ccc3c(c2)C(=O)N([C@H](C)CO)C[C@H](C)[C@@H](CN(C)Cc2ccc(Cl)c(Cl)c2)OCCCC[C@@H](C)O3)cc1	i	6%	4	?	-2%	-15%
O=C(COc1ccccc1)NNc1nc2c(F)cccc2s1	i	11%	-2	i	1%	i
CCOC(=O)c1cccc(NC(=O)NCc2c(-n3cccc3)sc3c2CCN(CC)C3)c1	/	/	4	/	/	/
CC(C(=O)N(C)CC(=O)Nc1ccccc1C(F)(F)F)N1CCN(Cc2ccc(Cl)cc2)CC1 (stereo not given)	/	/	8	/	/	/
O=C(c1cc2ccccc2o1)N1CCN(S(=O)(=O)c2c(F)cccc2F)CC1	i	14µM*	-8	i	10%	-37%
SMILES	Abeta yeast res	TDP43 rescue	LDHA inh	FUS suppressor	aSyn rescue	PTHR1 ag
CCC(C)c1ccc(S(=O)(=O)N2CCN(CC(O)CN3CCOCC3)CC2)cc1 (stereo not given)	i	6%	-33*	i	3%	-21%
CCc1cccc(NS(=O)(=O)c2ccc3c(c2)-c2oncc2CO3)c1	/	/	1	/	/	/
O=C(Nc1ccc(Br)cc1)C1CCCC1	i	11µM*	-5	i	1%	-31%
COc1ccccc1OCCn1cc(/C=N/NC(=O)c2ccncc2)c2ccccc21	i	13µM*	-3	i	10%	-16%
Cc1ccc(Cn2c(-c3ccccc3)nc3ccccc32)cc1	i	25µM*	3	i	/	-38%
CCc1ccc(-c2cc(C)no2)cc1S(=O)(=O)Nc1ccc(Cl)cc1	i	22µM*	-7	?	/	-41%
O=C(/C=C/c1ccccc1)NC(=S)NNC(=O)c1cccnc1	?	16µM*	5	i	7%	i
CC(NC(=O)c1ccc(Cl)o1)c1ccc(S(N)(=O)=O)cc1 (stereo not given)	/	/	-17	/	/	/
O=C(O/N=C1\CCCc2ccccc21)c1cccc(Cl)c1	i	5µM*	-2	i	1%	-10%[57.5 µM]
Cc1ccc(OCc2nc3ccccc3n2C(C(=O)NC(C)(C)C)c2ccccc2)cc1 (stereo not given)	i	7%	-2	i	2%	-36%
COC(=O)c1ccc2nc(-c3ccc(OC)c(OC)c3)c(Cc3cccc(F)c3)n2c1	i	35µM*	-1	i	24%	-44%
CN=C1S/C(=C\c2ccc(Cl)cc2)C(=O)N1C	i	11%	0	i	2%	i
COc1cccc(OCCNc2cc(N3CCOCC3)ccc2[N+](=O)[O-])c1	i	18µM*	3	i	4%	i
Nc1n[nH]c(N)c1N=Nc1ccc(Cl)cc1	i	7%	-6	/	-2%	-14%
Cc1cc(Oc2ccc(-c3ccccc3)cc2)n2ncnc2n1	i	18µM*	4	i	13%	-93%
CCSc1ncc(Cl)c(C(=O)N2CCN(c3ccccc3OC)CC2)n1	i	35µM*	0	i	/	i
